Consider six sequences from publication PMC7862700, “An all-to-all approach to the identification of sequence-specific readers for epigenetic DNA modifications on cytosine”.

Common to all, as to experiment: DAPPL (digital affinity profiling via proximity ligation, sequencing); 10 mM Tris-HCl pH 7.5, 50 mM NaCl, 1 mM DTT, 4% glycerol, room temperature, 30 min; GST-TFs on glutathione beads, 16-mer random dsDNA library, 0.1% formaldehyde crosslink after washing; high values mean tight binding
Common to all, as to settings: protein: recombinant; tags: N-terminal GST; dsDNA, one strand shown

For one test, the target named is T1, ERF (Homo sapiens, UniProt P50548 1-548).
T1 sequence: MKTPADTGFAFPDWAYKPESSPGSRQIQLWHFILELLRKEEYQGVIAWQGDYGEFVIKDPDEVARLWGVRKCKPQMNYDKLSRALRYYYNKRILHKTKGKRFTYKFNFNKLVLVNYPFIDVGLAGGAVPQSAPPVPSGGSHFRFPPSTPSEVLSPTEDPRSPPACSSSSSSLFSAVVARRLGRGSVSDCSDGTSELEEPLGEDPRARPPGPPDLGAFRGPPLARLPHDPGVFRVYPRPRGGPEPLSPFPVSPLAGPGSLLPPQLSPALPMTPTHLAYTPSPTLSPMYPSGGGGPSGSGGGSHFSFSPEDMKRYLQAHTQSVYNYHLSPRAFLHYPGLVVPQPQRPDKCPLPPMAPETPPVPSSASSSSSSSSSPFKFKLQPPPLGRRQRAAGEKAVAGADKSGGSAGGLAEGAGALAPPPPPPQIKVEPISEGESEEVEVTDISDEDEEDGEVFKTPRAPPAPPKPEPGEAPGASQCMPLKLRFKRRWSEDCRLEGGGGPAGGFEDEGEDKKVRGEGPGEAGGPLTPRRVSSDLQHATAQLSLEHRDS
Summed up: (§1)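 A tag-only sample was pooled with DNA-barcoded human transcription factors that had been expressed in yeast as GST fusions and captured on glutathione beads. The pools were incubated for 30 min at room temperature with 200 nmole of a random double-stranded 16-mer DNA library in Tris/NaCl/DTT/glycerol buffer, then washed, crosslinked with 0.1% formaldehyde, proximity-ligated (BsaI/T4 ligase, 1 h, 37 °C), PCR-amplified and sequenced on an Illumina NextSeq500. Binding signal is each hexamer's read frequency for a factor divided by its frequency for the tag-only sample.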

Another test concerns the target T2, ETV3L (Homo sapiens, UniProt Q6ZN32 1-361).
T2 sequence: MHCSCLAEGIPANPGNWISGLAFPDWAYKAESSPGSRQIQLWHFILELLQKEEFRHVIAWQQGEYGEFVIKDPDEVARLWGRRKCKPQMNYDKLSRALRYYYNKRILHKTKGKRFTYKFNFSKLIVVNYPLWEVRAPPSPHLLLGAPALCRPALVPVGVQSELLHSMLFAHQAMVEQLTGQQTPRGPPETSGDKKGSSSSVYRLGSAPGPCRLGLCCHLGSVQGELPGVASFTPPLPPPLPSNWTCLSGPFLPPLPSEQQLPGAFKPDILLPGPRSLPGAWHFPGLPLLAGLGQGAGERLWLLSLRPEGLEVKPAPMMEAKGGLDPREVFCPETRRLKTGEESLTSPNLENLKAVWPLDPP
Summed up: as §1

In the next test the target is T3, ETS2 (Homo sapiens, UniProt P15036 1-469).
T3 sequence: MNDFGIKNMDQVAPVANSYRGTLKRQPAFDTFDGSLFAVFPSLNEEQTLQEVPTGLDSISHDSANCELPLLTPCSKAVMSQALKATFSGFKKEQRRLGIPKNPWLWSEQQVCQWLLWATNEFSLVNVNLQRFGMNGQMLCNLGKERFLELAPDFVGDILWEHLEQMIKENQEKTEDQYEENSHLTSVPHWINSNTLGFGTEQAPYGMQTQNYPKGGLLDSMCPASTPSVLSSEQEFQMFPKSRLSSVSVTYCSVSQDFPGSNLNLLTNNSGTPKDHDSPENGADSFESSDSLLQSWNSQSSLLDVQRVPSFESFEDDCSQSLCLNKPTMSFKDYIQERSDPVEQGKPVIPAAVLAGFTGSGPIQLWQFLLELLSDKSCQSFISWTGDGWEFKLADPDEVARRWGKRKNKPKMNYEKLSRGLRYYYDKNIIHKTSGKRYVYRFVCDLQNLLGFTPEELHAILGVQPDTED
Summed up: as §1

Another test deals with T4, SPDEF (Homo sapiens, UniProt O95238 1-335).
T4 sequence: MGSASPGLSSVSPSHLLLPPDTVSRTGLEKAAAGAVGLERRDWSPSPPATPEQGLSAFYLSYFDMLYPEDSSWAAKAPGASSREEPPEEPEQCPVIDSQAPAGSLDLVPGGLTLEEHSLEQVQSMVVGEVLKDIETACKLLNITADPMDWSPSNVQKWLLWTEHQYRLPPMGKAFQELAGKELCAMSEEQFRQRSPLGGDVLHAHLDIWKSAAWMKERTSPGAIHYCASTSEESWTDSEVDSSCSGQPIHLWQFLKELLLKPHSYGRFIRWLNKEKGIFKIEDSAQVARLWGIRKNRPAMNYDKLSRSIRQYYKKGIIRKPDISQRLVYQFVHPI
The procedure, abridged: as §1

The next test addresses T5, ETV7 (Homo sapiens, UniProt Q9Y603 1-341).
T5 sequence: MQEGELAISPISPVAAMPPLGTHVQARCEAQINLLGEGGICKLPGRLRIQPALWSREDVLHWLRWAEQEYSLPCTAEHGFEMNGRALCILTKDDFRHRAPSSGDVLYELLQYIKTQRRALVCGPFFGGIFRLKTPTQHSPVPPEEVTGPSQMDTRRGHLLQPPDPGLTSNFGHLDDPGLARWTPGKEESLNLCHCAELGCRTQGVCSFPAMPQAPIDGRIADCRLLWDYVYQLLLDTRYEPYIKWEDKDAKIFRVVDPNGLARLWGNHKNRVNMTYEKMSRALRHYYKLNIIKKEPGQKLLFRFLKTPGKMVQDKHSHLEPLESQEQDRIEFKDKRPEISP
Summed up: as §1

For another test, the target named is T6, ELF5 (Homo sapiens, UniProt Q9UKW6-2 1-255).
T6 sequence: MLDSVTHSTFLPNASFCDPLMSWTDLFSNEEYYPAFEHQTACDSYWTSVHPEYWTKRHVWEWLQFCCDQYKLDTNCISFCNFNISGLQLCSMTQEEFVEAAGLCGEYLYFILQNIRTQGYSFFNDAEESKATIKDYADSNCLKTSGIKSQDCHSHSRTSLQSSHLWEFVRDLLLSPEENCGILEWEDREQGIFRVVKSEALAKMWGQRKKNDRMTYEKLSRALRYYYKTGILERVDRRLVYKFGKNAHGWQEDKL
Summed up: as §1

The next test has as its target T7, ETV3 (Homo sapiens, UniProt P41162-2 1-143).
T7 sequence: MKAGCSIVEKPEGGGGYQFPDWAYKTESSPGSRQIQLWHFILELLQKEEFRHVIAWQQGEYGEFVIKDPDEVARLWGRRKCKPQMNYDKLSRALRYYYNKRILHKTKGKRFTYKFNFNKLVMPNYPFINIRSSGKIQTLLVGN
Summed up:
as §1

The target in another test is ETV6 (Homo sapiens, UniProt P41212 1-452). Summed up: as §1
Sequence of ETV6 (P41212 whole entry): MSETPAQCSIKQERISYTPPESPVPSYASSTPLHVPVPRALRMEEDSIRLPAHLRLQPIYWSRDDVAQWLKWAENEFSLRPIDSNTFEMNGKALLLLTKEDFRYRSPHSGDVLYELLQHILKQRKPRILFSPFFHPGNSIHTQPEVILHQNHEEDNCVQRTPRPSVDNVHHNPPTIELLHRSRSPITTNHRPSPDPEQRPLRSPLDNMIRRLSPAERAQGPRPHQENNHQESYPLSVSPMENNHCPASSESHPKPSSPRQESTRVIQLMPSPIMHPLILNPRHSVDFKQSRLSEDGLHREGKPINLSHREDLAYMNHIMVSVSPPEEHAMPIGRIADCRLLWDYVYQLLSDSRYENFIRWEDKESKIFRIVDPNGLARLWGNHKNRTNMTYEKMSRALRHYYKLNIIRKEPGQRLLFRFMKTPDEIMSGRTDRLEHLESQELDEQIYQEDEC

As to GAAGTG, the binding signal is 1.48 fold enrichment (6-mer frequency, TF over GST control) with ERF; 1.53 fold enrichment (6-mer frequency, TF over GST control) in the test with ETV3L; 1.55 fold enrichment (6-mer frequency, TF over GST control) with ETS2; 1.47 fold enrichment (6-mer frequency, TF over GST control) in the test with SPDEF; 1.7 fold enrichment (6-mer frequency, TF over GST control) with ETV7; 1.79 fold enrichment (6-mer frequency, TF over GST control) with ELF5. Moreover, the binding signal is 1.75 fold enrichment (6-mer frequency, TF over GST control) with ETV3 and 1.93 fold enrichment (6-mer frequency, TF over GST control) with ETV6.

As for TCATCA, the binding signal with ERF is 1.23 fold enrichment (6-mer frequency, TF over GST control); with ETV3L, 1.18 fold enrichment (6-mer frequency, TF over GST control); in the test with ETS2, 1.15 fold enrichment (6-mer frequency, TF over GST control); with SPDEF it was 1.12 fold enrichment (6-mer frequency, TF over GST control); in the test with ETV7 it was 1.15 fold enrichment (6-mer frequency, TF over GST control); with ELF5, 1.16 fold enrichment (6-mer frequency, TF over GST control). Also, the binding signal with ETV3 is 1.22 fold enrichment (6-mer frequency, TF over GST control); with ETV6 it was 1.08 fold enrichment (6-mer frequency, TF over GST control).

Regarding CCTTTG, the binding signal with ERF is 1.24 fold enrichment (6-mer frequency, TF over GST control); with ETV3L it was 1.32 fold enrichment (6-mer frequency, TF over GST control); with ETS2 it was 1.32 fold enrichment (6-mer frequency, TF over GST control); with SPDEF, 1.22 fold enrichment (6-mer frequency, TF over GST control); with ETV7, 1.33 fold enrichment (6-mer frequency, TF over GST control); with ELF5 it was 1.31 fold enrichment (6-mer frequency, TF over GST control). In addition, the binding signal with ETV3 is 1.34 fold enrichment (6-mer frequency, TF over GST control); in the test with ETV6 it was 1.17 fold enrichment (6-mer frequency, TF over GST control).

For CAATGC, the binding signal with ERF was 1.08 fold enrichment (6-mer frequency, TF over GST control); with ETV3L, 1.15 fold enrichment (6-mer frequency, TF over GST control); with ETS2, 1.15 fold enrichment (6-mer frequency, TF over GST control); in the test with SPDEF, 1.2 fold enrichment (6-mer frequency, TF over GST control); with ETV7, 1.24 fold enrichment (6-mer frequency, TF over GST control); in the test with ELF5, 1.13 fold enrichment (6-mer frequency, TF over GST control). Further, the binding signal was 1.2 fold enrichment (6-mer frequency, TF over GST control) with ETV3 and 1.24 fold enrichment (6-mer frequency, TF over GST control) in the test with ETV6.

For CTCCGT, the binding signal is 1.07 fold enrichment (6-mer frequency, TF over GST control) in the test with ERF; 1.19 fold enrichment (6-mer frequency, TF over GST control) in the test with ETV3L; 1.22 fold enrichment (6-mer frequency, TF over GST control) with ETS2; 1.05 fold enrichment (6-mer frequency, TF over GST control) with SPDEF; 1.33 fold enrichment (6-mer frequency, TF over GST control) with ETV7; 1.14 fold enrichment (6-mer frequency, TF over GST control) with ELF5. The binding signal with ETV3 was 1.22 fold enrichment (6-mer frequency, TF over GST control); in the test with ETV6, 1.16 fold enrichment (6-mer frequency, TF over GST control).

With GAAGAA, the binding signal with ERF was 1.02 fold enrichment (6-mer frequency, TF over GST control); with ETV3L, 1.18 fold enrichment (6-mer frequency, TF over GST control); with ETS2 it was 1.16 fold enrichment (6-mer frequency, TF over GST control); with SPDEF, 1.09 fold enrichment (6-mer frequency, TF over GST control); with ETV7, 1.16 fold enrichment (6-mer frequency, TF over GST control); with ELF5, 1.27 fold enrichment (6-mer frequency, TF over GST control). In addition, the binding signal with ETV3 is 1.12 fold enrichment (6-mer frequency, TF over GST control); with ETV6, 1.18 fold enrichment (6-mer frequency, TF over GST control).
